# Screening data: PubChem, National Center for Advancing Translational Sciences (NCATS)
# Most compounds without a hit are left out; they make up all but 0.34% or so of the library.
# Vif-APOBEC3G blk: qHTS for Inhibitors of Vif-A3G Interactions: qHTS | DNA dC->dU-editing enzyme APOBEC-3G (Homo sapiens), Q9HC16 | HeLa A3G-eYFP + Vif (tagged APOBEC3G with the HIV-1 protein that degrades it), YFP fluorescence, overnight | Potency, µM (doses to about 46.1 µM), without a hit: at the highest dose activity, negative = active, usual class: inhibitors | 0.076% of 410,000 active | AID 602310, 2012; also: % is scaled to controls: 0 for no effect and ±100 for the full control effect; nearly all actives have a fitted effect of over 60% in size
# Target sequence (Q9HC16 whole entry, looked up): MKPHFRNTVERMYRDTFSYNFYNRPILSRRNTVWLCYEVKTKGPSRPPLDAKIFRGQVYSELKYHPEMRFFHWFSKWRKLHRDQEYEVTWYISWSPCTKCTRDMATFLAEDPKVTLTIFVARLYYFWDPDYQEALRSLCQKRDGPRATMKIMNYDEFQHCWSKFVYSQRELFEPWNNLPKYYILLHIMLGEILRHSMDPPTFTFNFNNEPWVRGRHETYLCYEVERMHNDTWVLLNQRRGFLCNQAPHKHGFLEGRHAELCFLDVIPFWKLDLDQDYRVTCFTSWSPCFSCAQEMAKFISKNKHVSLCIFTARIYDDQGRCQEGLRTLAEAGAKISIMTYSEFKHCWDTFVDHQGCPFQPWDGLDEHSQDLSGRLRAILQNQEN
#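 Read-out is eYFP fluorescence (Ex 488/Em 500-530) from Vif-expressing HeLa A3G-eYFP cells; more signal means A3G escaped Vif-mediated degradation. Cells plated overnight, compound pinned in, incubated overnight at 37 deg C.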
# Epigenetic derep: Quantitative High-Throughput Screen for Regulators of Epigenetic Control | murine LDR cells, GFP reporter derepression, 30 h | Potency, µM (doses to about 53.9 µM), for inactives: at the top dose GFP activation, hits mostly activators | 0.2% of 280,000 active | AID 1865, 2009; also: % of control where 0% means no effect; nearly all actives have a fitted effect of over 60% in size
#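 Reporter derepression read as number of fluorescent GFP-positive objects, 20-120 um in size, counted by laser-scanning cytometer. Mouse LDR line with an epigenetically silenced CMV-GFP locus; compound incubation 30 h, 37 C.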
# Vif-A3F inh: qHTS for Inhibitors of Vif-A3F Interactions: qHTS; HeLa A3F-eYFP + Vif (tagged APOBEC3F with the HIV-1 protein that degrades it), YFP fluorescence increase; AID 602313, 2012; Potency, µM (top dose mostly 46.1 µM), inactives show at the top dose activity, negative = active; 0.2% of 390,000 active; also: % of control where 0% means no effect; nearly all actives have a fitted effect of over 65% in size
#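 HeLa cells stably expressing Vif plus C-terminally eYFP-tagged A3F were seeded, incubated overnight at 37 deg C, dosed with compound, incubated overnight again at 37 deg C. Yellow fluorescence (Ex 488/Em 500-530) reported blocked Vif-mediated A3F-eYFP degradation.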
# An asterisk follows results filed as active; i = inactive; ? = inconclusive; . = not tested or not shown. Calls follow the shape of the dose curve; as a rule, active = well fitted curve in the direction sought with a large enough effect; inconclusive = small, poorly fitted or top-dose-only effect, or another doubt; inactive = no such curve, though single readings can be large; an effect the other way counts as inactive or inconclusive. Potency is read from the fitted curve at half-maximal effect.
SMILES,Vif-APOBEC3G blk,Epigenetic derep,Vif-A3F inh
CC1CC(C)CN(CC(=O)c2c[nH]c3ccccc23)C1 (stereo not given),?,.,32µM*
COc1ccc(C(=O)/C=C/Nc2ccc([N+](=O)[O-])cc2C)c(OC)c1,-3%,?,22µM*
CC(C)(C)n1ncc2c(=O)n(Cc3c(Cl)ccc(Cl)c3Cl)cnc21,1%,.,.
Cn1cc(/C=C2\SC(=O)N(c3ccc(O)cc3)C2=O)c2ccccc21,-14%,12%,?
COc1cc(CN(C(=O)Nc2cccc(Cl)c2)c2ccccn2)cc(OC)c1OC,4%,-2%,1%
CC(=O)Nc1ccc(C)cc1-c1nc2ccccc2n(CC(=O)c2ccc(C)c(C)c2)c1=O,3%,-3%,7%
CC(C)(C)OC(=O)N1CCC(c2c(C(=O)NCc3ccco3)cnn2-c2ccc(F)cc2)CC1,-1%,0%,0%
Nc1c(C(=O)Nc2nc3ccccc3s2)sc2nc(-c3cccs3)ccc12,11µM*,?,7.9µM*
CCOC(=O)CSc1nc(-c2ccc(F)cc2)cc(C(F)(F)F)c1C#N,2%,10%,0%
CCn1cc2c(n1)-c1c(oc(C(=O)Nc3cccc(C)c3C)c1C)CC2,?,0%,-2%
CC1=Nc2ccccc2/C1=C\c1nc(-c2ccc(C(F)(F)F)cc2)oc1O,0%,13µM*,-2%
CCCN1C(=O)/C(=C\C=C2/Sc3ccccc3N2CCO)SC1=S,1%,?,-20%
COc1ccc(C(=O)/C=C/Nc2ccc([N+](=O)[O-])cc2C)cc1OC,?,?,-6%
CC1CCN(S(=O)(=O)c2nnc(NC(=O)c3cccc(F)c3)s2)CC1,5%,13µM*,9%
COc1ccc2oc(=O)cc(CN3CCN(C(=O)c4ccccc4F)CC3)c2c1,7%,-1%,-1%
C=CCN1C(=O)/C(=C\C=C2\N(C)c3ccccc3C2(C)C)SC1=S,?,5µM*,?
CC(=O)Nc1ccc(S(=O)(=O)Nc2cc(C)cn(Cc3ccccc3)c2=O)cc1,-14%,.,22µM*
CCOC(=O)c1c(NC(=O)CSc2cn(CCNC(=O)c3ccc(OC)c(OC)c3)c3ccccc23)sc2c1CCCC2,-2%,5%,-12%
Cc1cc(O)ccc1N/C=C1\CCCC1=O,-7%,5%,-11%
CCC1CCCCN1S(=O)(=O)c1cc2c(cc1C)NC(=O)CO2 (stereo not given),1%,0%,2%
Cc1ccc2nc3sc(C(=O)NCc4ccco4)c(N)c3cc2c1,-20%,16µM*,?
COc1cc2c(NC3CCN(C)CC3)nc(N3CCCN(C)CC3)nc2cc1OCCCC(C)C,4%,.,.
CSCCC(=O)Nc1nc(-c2ccccn2)cs1,2%,0%,-31%
CCOc1ccc(NC(=O)CSc2nc(-c3ccc(F)cc3)cc(C(F)(F)F)c2C#N)cc1,4%,-1%,-20%
CC(C)C(=O)Nc1nc2c(ncn2[C@H]2CC(O)[C@@H](CO)O2)c(=O)[nH]1 (stereo not given in full),-15%,.,.
SMILES,Vif-APOBEC3G blk,Epigenetic derep,Vif-A3F inh
O=C(COC(=O)c1ccccn1)Nc1ccccc1OC(F)F,-4%,0%,?
CCCCN(C)C(=O)C1CCCN(c2ncnc3onc(-c4ccc(F)cc4)c23)C1 (stereo not given),-2%,0%,3%
O=C(NCCCc1nc2ccccc2n1Cc1ccccc1Cl)c1ccco1,1%,-2%,1%
COc1cccc(-c2ccc3c(N)c(C(=O)NCc4ccc(Cl)cc4)sc3n2)c1,-1%,?,-23%
COc1cccc(NC(=O)c2c(N3CCCC3=O)c3cc(C)ccc3n2C)c1,-3%,-1%,2%
Oc1ccc(Cl)cc1C1C=C(c2ccc3c(c2)OCO3)NC(c2cc(Br)ccc2F)N1 (stereo not given),-19%,.,.
Cc1cc2ccccn2c1C(=O)c1ccc([N+](=O)[O-])o1,?,8%,11µM*
NC1(C(=O)O)CCc2cc(C(=O)O)ccc21 (stereo not given),.,0%,.
CN(C)c1ccc(/C=C/c2ccnc3ccccc23)cc1C=O,7.1µM*,.,.
CC1CCN(S(=O)(=O)c2nnc(NC(=O)c3cccc(Br)c3)s2)CC1,4%,0%,4%
CCCn1nc(NC(=O)c2cccc(Cl)c2)c2cc3cccc(C)c3nc21,-5%,16µM*,?
N#CC1=C(S)N(c2ccccc2)C2(CCCCC2)NC1=O,0%,-2%,2%
CC(C)c1ccc(NC(=O)CN2C(=O)COc3ccc(S(=O)(=O)N4CCCCCC4)cc32)cc1,5%,-1%,-5%
Cc1ccc([N+](=O)[O-])cc1N/C=C1\CCCCC1=O,0%,3.5µM*,?
Cc1nc(SCC(=O)Nc2nc3ccccc3s2)c(C#N)c(C)c1C,-6%,4%,-2%
O=[N+]([O-])c1ccc(N/N=C\c2cccn2-c2ccccc2)nc1,11µM*,14%,?
Cc1ccc(NC(=O)c2ccc(NCCN)c([N+](=O)[O-])c2)cc1,-1%,-3%,0%
CCn1c(SCC(=O)c2c[nH]c3ccccc23)nnc1-c1cccs1,11µM*,3%,22µM*
COc1cc(NC(=O)c2cc(-c3cccc(Cl)c3)on2)c(OC)cc1Cl,2%,0%,1%
COc1ccc2c(c1)-c1nc(NC(=O)c3ccc(OC)c(Br)c3)sc1CC2,.,-3%,.
CC[C@@H]1[C@H]2CCCC(=O)N3CC[C@@H](C[C@@H]1OC(=O)Nc1ccc4c(c1)OCO4)[C@@H]23,-3%,.,.
CCc1nc(-c2cc(S(=O)(=O)N3CCN(c4ccccc4F)CC3)ccc2OC)no1,7%,4%,-14%
CCCCCCCCN1[C@@H](CC(=O)O)c2ccc(/C=C/C(=O)O)cc2S1(=O)=O,3%,.,.
CC(C)Oc1ccc(CNC(=O)CN2C(=O)c3cccnc3Oc3ccc(Cl)cc32)cc1,-4%,-1%,-3%
COc1cccc(C(=O)Nc2c(C(=O)Nc3ccc(F)cc3)oc3ccccc23)c1OC,-6%,0%,-7%
SMILES,Vif-APOBEC3G blk,Epigenetic derep,Vif-A3F inh
O=C(COC(=O)c1cccnc1Cl)Nc1ccccc1OC(F)F,0%,0%,10µM*
CCCCN1C(=O)C2Cc3c([nH]c4ccccc34)CN2C1=S (stereo not given),8.9µM*,?,-528%
O=[N+]([O-])c1ccc2c(c1)C=CC2,-1%,.,.
COc1ccc2oc(=Nc3ccccc3)c(-c3nc4ccccc4[nH]3)cc2c1,-28%,-1%,11µM*
O=C(NCc1ccc(F)cc1)c1cccc2c1C(=O)c1ccc(N3CCC(Cc4ccccc4)CC3)cc1S2(=O)=O,?,.,25µM*
CCC(=O)N1CCc2cc(S(=O)(=O)CCC(=O)Nc3ccc(OC(F)(F)F)cc3)ccc21,0%,0%,2%
COc1cc(/C=C2/SC(=S)N(CCC(=O)Nc3ccccc3)C2=O)cc(OC)c1OC,?,.,11µM*
COc1ccc(N=Cc2ccccc2O)cc1,1%,.,2%
CCOC(=O)c1cc(-c2ccccc2)sc1NC(=S)Nc1cc(C)ccn1,1%,-3%,8.9µM*
O=[N+]([O-])c1ccc(C2=NN(c3ccccc3)C(c3ccco3)C2)cc1 (stereo not given),?,2µM*,i
C=CCc1c(C)nc(-c2ccccc2)nc1N/N=C/c1ccccc1,-4%,0%,?
Cc1ccccc1NC(=O)c1sc2nc3c(c(-c4ccco4)c2c1N)CCC3,13µM*,3%,?
